Data on twelve compounds can be found in PubChem BioAssay (NCI).

About 83,000 compounds went through this panel and 20% of them were active in at least one assay; those are over-represented in the sample as a whole.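 Step 1: grow cells in 96-well plates. Step 2: add test compound at a single concentration. Step 3: incubate 48 h. Step 4: record percent growth.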 Values without a mark were called inactive. Active and inactive are the calls of the source. The calls were made as follows: active = growth percent below 10; inactive = the rest.

Holding throughout (assay): NCI-60 one-dose screen, 48 h (100 = growth as untreated, 0 = no growth, -100 = all killed)
What all share (conditions): 10 µM unless noted

In assay [1] the test system is DU-145 prostate.
Assay [2] deals with K-562 leukemia.
Assay [3] concerns MALME-3M melanoma.
The subject of assay [4] is MDA-MB-231 breast.
The test system of assay [5] is RXF 393 renal.
Assay [6] relates to SF-268 CNS.
The subject of assay [7] is SF-295 CNS.
In assay [8] the test system is SF-539 CNS.
In assay [9] the test system is UACC-257 melanoma.
Assay [10] deals with M14 melanoma.

`O=C(/C=C/c1cccc(Cl)c1)c1ccc(O)c(CN2CCN(c3cc4c(cc3F)c(=O)c(C(=O)O)cn4C3CC3)CC2)c1`: the growth in assay [1] was 34.6%; in assay [2], 20.4%; in [3], 44.1%; in assay [4], 70.5%; in assay [5], 39.5%; in assay [6], 36.9%. Moreover, the growth in [7] is 43.5%; in assay [8], 40.9%; in assay [9], 80.5%; in [10], 43%.

Consider `CCCc1cc(=O)n2c(C(=O)Nc3ccc(F)cc3)c(C(=O)Nc3ccc(F)cc3)sc2n1`, for which the growth was 82.1% [30 µM] in [1]; 75.1% [30 µM] in [2]; 38.5% [30 µM] in assay [3]; 44.2% [30 µM] in [4]; 10.4% [30 µM] in assay [5]; 18.1% [30 µM] in assay [6]. In addition, the growth in assay [7] is 73% [30 µM]; in assay [8] it was 63.2% [30 µM]; in assay [9] it was 67.2% [30 µM]; in assay [10], 70.9% [30 µM].

As to `COc1cccc(C2=NN3C(C2)c2cc(Br)cc(OC)c2OC32CCN(Cc3ccccc3)CC2)c1` (stereo not given), the growth in [1] is 105%; in assay [2], 105%; in assay [3], 99.7%; in assay [4], 109%; in [5], 115%; in assay [6] it was 94.5%. Further, the growth in [7] is 101%; in assay [8] it was 105%; in assay [9], 104%; in [10] it was 107%.

Regarding `COC(=O)c1cccc(NC(=O)c2ccc(-c3cccc(N)c3)o2)c1`, the growth was 110% in assay [1]; 94.9% in assay [2]; 91.1% in assay [3]; 99.4% in assay [4]; 102% in assay [5]; 100% in assay [6]. In addition, the growth in [7] is 98.4%; in assay [8], 92.6%; in assay [9], 112%; in [10], 112%.

For `O=C(O)c1ccc(N=CC(=O)c2ccc(-c3ccccc3)cc2)cc1`, the growth in assay [1] was 112%; in [2], 116%; in assay [3], 97.7%; in assay [4], 101%; in assay [5], 118%; in assay [6], 109%. The growth in assay [7] is 104%; in assay [8], 104%; in assay [9], 93.1%; in assay [10], 94.1%.

Take `Cn1cc(C(=O)c2nc(-c3c[nH]c4ccccc34)no2)c2ccccc21`: the growth in [1] was 102%; in assay [2], 37.9%; in [3], 58.4%; in [4], 69.8%; in assay [5] it was 90.1%; in assay [6] it was 92.1%. The growth in assay [7] is 68.5%; in assay [8], 91.7%; in assay [9], 83.9%; in assay [10], 64.5%.

For the compound `CN1CCN(c2ccc3nc(-c4ccc(OCCCCN5CCN(CCCCN6C(=O)c7cccc8cccc(c78)C6=O)CC5)cc4)[nH]c3c2)CC1`, the growth is 45% in assay [1]; 56.5% in [2]; 28% in assay [3]; 62.7% in assay [4]; 16.1% in assay [5]; 65.7% in assay [6]. For the same compound, the growth was 29.1% in assay [7], 39.8% in [8], 59.8% in [9] and 94.9% in assay [10].

For the compound `COc1cccc(-c2nn(C(C)(C)C)cc2-c2ccnc(NCCCNS(=O)(=O)c3cccc4ccccc34)c2)c1`, the growth in assay [1] is 107%; in assay [2], 104%; in assay [3], 114%; in assay [4], 106%; in assay [5], 109%; in assay [6] it was 108%. In addition, the growth in [7] was 101%; in assay [8], 113%; in assay [9], 110%; in assay [10] it was 101%.

In the case of `O=C1c2cc3c(cc2-c2c1c1ccc(Cl)cc1c(=O)n2CCCN1CCOCC1)OCO3`, the growth is 26.9% in assay [1]; 44.5% in assay [2]; 85.2% in [3]; 111% in assay [4]; 92.7% in assay [5]; 43.6% in [6]. The growth is 27.9% in assay [7], 22.7% in [8], 91.8% in assay [9] and 25.3% in assay [10].

Take `CC(C)C[C@@H](NC(=O)[C@@H](Cc1ccccc1)NC(=O)c1cnccn1)B1Oc2ccc(C[C@H](NC(=O)[C@H](Cc3ccc4c(c3)OB([C@@H](CC(C)C)NC(=O)[C@@H](Cc3ccccc3)NC(=O)c3cnccn3)O4)NC(=O)[C@@H](N)CC3CCC4OB([C@@H](CC(C)C)NC(=O)[C@@H](CC5CCCCC5)NC(=O)C5CNCCN5)OC4C3)C(=O)NCCCC[C@@H]3NC(=O)[C@@H](Cc4ccccc4)NC(=O)[C@H](CC(=O)O)NC(=O)CNC(=O)[C@H](CCCNC(=N)N)NC3=O)cc2O1` (stereo not given in full): the growth is -44.8% (active) in assay [1]; -0.546% (active) in [2]; -20.3% (active) in [3]; -7.69% (active) in assay [4]; -89.2% (active) in [5]; -52.7% (active) in assay [6]. The growth was -68.6% (active) in assay [7], -37.6% (active) in assay [8], -11.7% (active) in assay [9] and 0.189% (active) in assay [10].

As to `CC1=CC(C)(C)Nc2ccc(Cc3ccc4c(c3)C(C)=CC(C)(C)N4)cc21`, the growth in [1] was 98.1%; in [2], 114%; in assay [3] it was 87.2%; in [4], 86.1%; in [5], 79.6%; in [6], 103%. Also, the growth is 139% in [7], 96.6% in assay [8], 93.7% in assay [9] and 96.1% in [10].

`O=C1c2cc3c(cc2-c2c1c1ccc(F)cc1c(=O)n2CCCNCCO)OCO3`: the growth in [1] is -68.5% (active); in [2], -55.7% (active); in assay [3] it was -72.2% (active); in assay [4] it was -70% (active); in assay [5] it was -92.4% (active); in assay [6], -54.6% (active). Further, the growth in [7] is -14.3% (active); in [8] it was -86.4% (active); in assay [9] it was -28% (active); in assay [10] it was -39.7% (active).
